Compound activity deposited in PubChem by National Center for Advancing Translational Sciences (NCATS).
AmpC no deterg: blocks E. coli AmpC beta-lactamase in detergent-free assay. 330,000 compounds, 0.52% hits. P00811. AmpC nitrocefin hydrolysis, absorbance 480 nm, 0.0001% Triton. Potency, µM (highest dose often 57.1 µM), for the others: top-dose activity change, negative = inhibition, most hits filed as inhibitors;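 note: potency is the fitted concentration of half-maximal effect; plate controls were no compound for no effect and no enzyme for full effect; nearly all actives have a fitted effect of over 20% in size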
Target sequence (P00811 whole entry, looked up): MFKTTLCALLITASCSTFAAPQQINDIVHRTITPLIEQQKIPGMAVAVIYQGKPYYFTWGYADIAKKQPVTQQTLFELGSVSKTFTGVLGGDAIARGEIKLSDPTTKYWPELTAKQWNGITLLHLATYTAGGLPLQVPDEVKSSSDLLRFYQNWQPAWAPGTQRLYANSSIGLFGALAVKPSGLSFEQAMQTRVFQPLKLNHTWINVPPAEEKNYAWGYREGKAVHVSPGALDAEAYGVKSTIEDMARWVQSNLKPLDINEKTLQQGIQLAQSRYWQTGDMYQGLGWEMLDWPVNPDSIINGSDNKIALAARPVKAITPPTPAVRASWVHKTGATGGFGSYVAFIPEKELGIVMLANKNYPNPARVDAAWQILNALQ
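AmpC (5.3 nM in the dispensed reagent) in 20 mM phosphate pH 7.0 with 0.01% (detergent screen) or 0.0001% Triton X-100 was preincubated with compounds for 15 min at room temperature. Nitrocefin was then added from an 800 uM solution, and hydrolysis was followed at 480 nm.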
HCMV antiviral: blocks human cytomegalovirus replication. HFF cells, HCMV-luciferase reporter, 72 h; hits give low values. activity change, negative = inhibition, % at 57.5 µM. 410,000 compounds, 4.5% hits; in the data active = activity change below about -60%; inconclusive = no clear call, values can overlap the other calls; inactive = above about -39%
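Compounds were evaluated in HFFs infected with an HCMV luciferase reporter virus (MOI 1 PFU/cell). Luciferase in lysates collected 72 h post infection served as the replication measure.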
HCV inhibitor: inhibitors of hepatitis C virus infection | Huh7.5.1 HCVcc-Cre infection, luciferase reporter, 44 h | Potency, µM (doses to about 41.8 µM), without a hit: top-dose activity change, negative = inhibition, usual class: inhibitors | 340,000 compounds, 3.4% hits; note: potency is the fitted concentration of half-maximal effect
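Reporter virus HCVcc-Cre (~0.5 moi) infects cells exposed to compound; seeding density 1,000 cells/well with 4 h settling beforehand. Luminescence, 15 sec read, taken 44 h post-infection following a 15 min RT substrate incubation.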
FMDV inh: blocks foot and mouth disease virus; FMDV antiviral cell-based qHTS; Potency, µM (series often up to 57.9 µM), for the others: top-dose activity change, negative = inhibition, most hits filed as inhibitors; 410,000 compounds, 1.2% hits; AID 1159524; calls by dose curve; tested in HEK293T cells; note: read-out not given here; potency is the fitted concentration of half-maximal effect; nearly all actives have a fitted effect of over 45% in size
AmpC detergent: blocks E. coli AmpC beta-lactamase in detergent assay; P00811; AmpC hydrolysis of nitrocefin, absorbance 480 nm, 0.01% Triton; Potency, µM (series often up to 114 µM), for inactives: at the top dose activity change, negative = inhibition, hits mostly inhibitors; 370,000 compounds, 0.041% hits; AID 485294;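 note: potency is the fitted concentration of half-maximal effect; 0% = no-compound wells and -100% = no-enzyme wells; nearly all actives have a fitted effect of over 25% in size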
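20 mM phosphate pH 7.0 + 0.01% (detergent screen) or 0.0001% Triton X-100; 5.3 nM AmpC reagent; cpd preinc 15 min RT; nitrocefin (800 uM stock) to start; A480 q20 s × 4 min; Activity was normalised to no-enzyme and no-compound control wells.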
Numbers without * were called inactive; ? = inconclusive; . = not tested or not shown. Sampled rows, rich in hits. Any-hit rate of the full collection: about 7.3%. Unless noted, calls come from the whole dose curve; as a rule, active = well fitted curve in the direction sought with a large enough effect; inconclusive = small, poorly fitted or top-dose-only effect, or another doubt; inactive = no such curve, though single readings can be large; an effect the other way counts as inactive or inconclusive. Unless noted, % is set by controls: 0 for no effect and ±100 for the full control effect.

SMILES	AmpC no deterg	HCMV antiviral	HCV inhibitor	FMDV inh	AmpC detergent
CCN(CC)c1ccc(N=Cc2ccccc2[N+](=O)[O-])cc1	-23.1%	-3.9	?	3.6%	?
OC(Cc1ccnc2ccccc12)C(Cl)(Cl)Cl (stereo not drawn)	.	-80.2*	11.2µM*	?	.
CCCCOc1ccc(NC(=O)Cn2nnnc2-c2ccccc2F)cc1	.	9.9	.	-8.8%	14.4%
O=C(COC(=O)c1ccc(NS(=O)(=O)c2cccs2)cc1)Nc1nc2c(F)c(F)c(F)cc2s1	20µM*	.	10.2%	-10.9%	-4.3%
Cc1ccccc1CN1CCN2C(C(=O)NCC3CCOCC3)=COC2=NC1=O	.	-0.3	.	.	.
CCOC(=O)N1CCC(NC(=O)c2cc(C(=O)Nc3cccc(C(F)(F)F)c3)ccc2CO)CC1	140.9%	?	12.6µM*	?	-11.6%
COc1ccc(CCNC(=O)C(=O)NCCC2CCCCN2S(=O)(=O)c2ccccc2)cc1 (stereo not drawn)	-23.5%	?	-4.6%	?	0.7%
COC(=O)c1c(OCc2cccnc2)cc(=O)n2c1CCN(C(=O)c1c3c(nn1C)CCCC3)CC2	.	.	.	-17.5%	.
CCn1cc(C(=O)NCCCN(CC(C)C)CC(C)C)c(=O)c2cc(S(=O)(=O)N3CCc4ccccc4C3)ccc21	.	-1.9	.	-14.1%	0.4%
Cc1cc(C)c(S(=O)(=O)N2Cc3ccccc3-n3nncc3C2)c(C)c1	.	?	.	22.4µM*	.
COc1ccccc1OCc1nnc(-c2ccccc2)o1	.	-17.1	.	22.8%	-2.9%
CC(C)(C)[C@@H]1C=C(C(=O)Nc2ccccc2)O[C@H](OCc2ccc(CO)cc2)C1	22.0%	8.1	-27.0%	-7.4%	-5.4%
Cc1ccc(N2CC(C(=O)NC3CCCCCC3)CC2=O)cc1 (stereo not drawn)	.	-63.5*	.	-18.2%	.
CCCC[n+]1ccn(C2=C([O-])c3ccccc3C(=O)/C2=N\S(=O)(=O)c2ccc(Cl)cc2)c1	9.6%	-72.6*	?	-15.2%	4.8%
Cc1sc2ncnc(N3CCC(C(=O)NCC(=O)Nc4ccc(F)c(F)c4)CC3)c2c1C	124.0%	-35.1	8.91µM*	?	5.7%
CCCCNC(=O)CCc1c(C)nc2nc(-c3cc(OC)cc(OC)c3)nn2c1C	3.0%	-95.2*	0.2%	-24.5%	3.7%
Cc1cccc(NS(=O)(=O)c2ccc3c(c2)CCN3C(=O)C2CCC2)c1	.	-66.3*	.	-23.4%	0.9%
Cc1oc(-c2ccccc2Cl)nc1CSCC(=O)N1CCCC1	72.0%	-77.6*	?	24.4%	-9.9%
COc1ccc(/C=N/Nc2ncnc3sc(C)c(C)c23)cc1	50.7%	-12.1	-19.4%	4.8%	-8.1%
O=C(CCCOc1ccc(Cl)cc1Cl)N/N=C/c1ccccc1O	-14.7%	-103.7*	?	-16.7%	-11.1%
C=C(C)CSc1cc(C)nc2c(-c3ccccc3)c(C)nn12	24.5%	-84.8*	?	-1.0%	9.3%
Cn1ncc([N+](=O)[O-])c1C(=O)Nc1ccn(Cc2ccccc2F)n1	-22.4%	-61.7*	.	-18.9%	-1.4%
Cc1ccc(CN2C(=O)c3ccccc3C2C(=O)NCc2cccnc2)cc1 (stereo not drawn)	-0.2%	3.9	-2.1%	-17.2%	4.1%
CC(=O)/C(C#N)=C1\NC(=O)C(Cc2ccc(C)c(C)c2)S1 (stereo not drawn)	-26.1%	-95.4*	6.5%	8.8%	-5.5%
COc1ccc(OC)c(S(=O)(=O)N(C)CC(=O)Nc2cc(Cl)ccc2OC)c1	-0.7%	5.2	11.2µM*	?	?
COC(=O)c1ccc(NC(=O)CCn2cnnn2)c(C)c1	.	17.2	.	-12.7%	-0.3%
CCOC(=O)c1c(C)n(C)c2ccc(O)cc12	.	-2.0	.	.	.
COc1ccc(Nc2cc3[nH]c(-c4ccccc4)cc3cn2)cc1	.	1.1	.	.	.
